Assays:
Type in all cases: functional
[1] = test system: Plasmodium falciparum; test: GSK_TCMDC: Inhibition of Plasmodium falciparum 3D7 in whole red blood cells, using parasite LDH activity as an index of growth. Test compounds present at 2uM
[2] = test system: Plasmodium falciparum; test: GSK_TCMDC: Inhibition of Plasmodium falciparum Dd2 in whole red blood cells, using parasite LDH activity as an index of growth. Test compounds present at 2uM
[3] = test system: HepG2; test: GSK_TCMDC: Percent inhibition of human HepG2 cell line. Test compounds present at 10uM.

| SMILES | Inhibition [1] [%] | Inhibition [2] [%] | Inhibition [3] [%] |
| --- | --- | --- | --- |
| COc1cc(C(=O)Nc2ccc3nc(N4CCN(C)CC4)cc(C)c3c2)cc(OC)c1OC | 100 | 79 | 18 |
| Cc1ccc(NC(=O)c2ccc3ncccc3c2)cc1OC1CCN(Cc2ccc(F)cc2)C1.O=C(O)C(F)(F)F (centres undefined) | 83 | 28 | 11 |
| CC(O)C1CCCCN1C(=O)c1cccc(-c2ccc(-c3nc4ccccc4[nH]3)s2)c1 (centres undefined) | 100 | 23 | 24 |
| CN1CCC(Oc2ccc(CN3CC[C@H](NC(=O)c4ccc(F)c(F)c4)C3)c3ccccc23)C1.O=C(O)C(F)(F)F (some centres undefined) | 91 | 27 | 20 |
| Br.COc1ccc(CC(C)CON2C(N)=NC(N)=NC2(C)C)cc1 (centres undefined) | 94 | 96 | 59 |
| CO/C(=C\C=C\c1cc2cc(Cl)c(Cl)cc2[nH]1)C(=O)NCCCN1CCN(c2cccc(OC)c2)CC1 | 100 | 93 | 61 |
| Cc1nn(-c2ccccc2)nc1C(=O)NC1CCN(CCNC(=O)c2ccc(Cl)c(Cl)c2)CC1.O=C(O)C(F)(F)F | 89 | 5 | 15 |
| Cc1cc2ccccc2n1CC(=O)N1CC(C(=O)N2CCCCC2)Oc2ccccc21 (centres undefined) | 99 | 77 | 0 |
| O=C(NCc1ccc(F)cc1)Nc1cccc(-c2ccc(-c3nc4ccccc4[nH]3)cc2)c1 | 100 | 49 | 45 |
| O=C(Nc1ccc(OC2CCN(Cc3ccsc3)C2)c(Cl)c1)c1ccc(F)cc1.O=C(O)C(F)(F)F (centres undefined) | 89 | 73 | 0 |
| Cc1nn(-c2ccccc2)c2c1C(c1ccc(C(C)C)cc1)N1C(=N2)N(Cc2ccccc2)c2ccccc21 (centres undefined) | 95 | 37 | 7 |
| c1ccc2cc3c(Nc4ccc(N5CCCCCC5)cc4)ccnc3cc2c1 | 94 | 76 | 10 |
| Cc1ccccc1C1CCN(C2CCC(NC(=O)/C=C/c3ccc(OC(F)(F)F)cc3)CC2)CC1 (centres undefined) | 100 | 67 | 96 |
| CC(C)(C)OC(=O)Nc1cccc(-c2csc(NC(=N)N)n2)c1 | 97 | 83 | 4 |
| CCOc1ccc(-c2nonc2NC(=O)c2ccc(OC(C)C)cc2)cc1OCC | 100 | 100 | 13 |
| Cn1c(Nc2nnc(C3CC3)s2)nc2cc(Nc3ccnc(Nc4cccc(CS(C)(=O)=O)c4)n3)ccc21 | 97 | 83 | 0 |
| O=C(/C=C/c1ccc(Cl)c(Cl)c1)NCCCCCN1CCCC(CNC(=O)c2sc3ccccc3c2Cl)C1 (centres undefined) | 98 | 0 | 42 |
| Br.Oc1ccc(CCNCCCCCCNCCc2ccc(Cl)c3ccccc23)cc1O | 99 | 1 | 22 |
| COc1ccccc1N1CCN(CCCCN(C(=O)Nc2cccc(Cl)c2)C(=O)Nc2cccc(Cl)c2)CC1.Cl | 100 | 65 | 4 |
| CC1Cc2ccccc2N1S(=O)(=O)c1cccc(C(=O)Nc2nc(-c3ccccn3)cs2)c1 (centres undefined) | 84 | 77 | 32 |

| SMILES | Inhibition [1] [%] | Inhibition [2] [%] | Inhibition [3] [%] |
| --- | --- | --- | --- |
| CC(C)CCN1CCCN(Cc2ccc(C(=O)NCc3ccc(Cl)cc3)cc2)CC1.O=C(O)C(F)(F)F | 84 | 0 | 16 |
| O=C(Nc1ccc2c(c1)CCN2C1CCN(Cc2cccc(C(F)(F)F)c2)C1)c1ccco1 (centres undefined) | 95 | 92 | 4 |
| COc1ccc(Cl)cc1N1CCN(CCCNC(=O)c2ccc(-c3nc4cnccc4[nH]3)c(Br)c2)CC1 | 86 | 15 | 5 |
| Cc1noc(C)c1-c1cccc(CNCc2cccc(-c3ccc(-c4nc5cc(C(F)(F)F)ccc5[nH]4)s3)c2)c1.O=C(O)C(F)(F)F | 100 | 95 | 23 |
| NCC1CCCN1Cc1cccc(-c2ccc(-c3nc4cc(C(F)(F)F)ccc4[nH]3)cc2)c1.O=C(O)C(F)(F)F (centres undefined) | 100 | 95 | 20 |
| O=C(O)C(F)(F)F.c1cc(CN2CCN(CCN3CCOCC3)CC2)cc(-c2csc(-c3nc4ccccc4[nH]3)c2)c1 | 100 | 99 | 27 |
| Cc1cc(=NN=Cc2cccc(F)c2)c2cc(F)ccc2[nH]1 | 100 | 99 | 7 |
| Cc1ccc(Nc2nc(N/N=C/c3ccccc3[N+](=O)[O-])nc(Nc3ccc([N+](=O)[O-])cc3)n2)cc1C | 100 | 81 | 4 |
| Cc1ccc2[nH]c(-c3cc(-c4ccc(OCc5ccccc5)cc4)cnc3N)nc2c1.O=C(O)C(F)(F)F | 91 | 87 | 33 |
| O=C(Nc1ccccc1)NC1CCN(CCC2(c3ccc(Cl)c(Cl)c3)COCN(C(=O)c3ccccc3)C2)C1 (centres undefined) | 92 | 81 | 23 |
| N#Cc1cccc(NC(=O)Nc2ccc(-c3cccc(-c4nc5cc(F)ccc5[nH]4)c3)cc2)c1 | 100 | 100 | 64 |
| O=[N+]([O-])c1cccc(-n2nc(NCc3ccc(Cl)cc3)nc2-c2ccc(F)c(C(F)(F)F)c2)c1 | 98 | 93 | 6 |
| Cc1ccc(Nc2nc3cc(Nc4ccnc(Nc5cccc(CS(C)(=O)=O)c5)n4)ccc3o2)cc1.O=C(O)C(F)(F)F | 100 | 81 | 55 |
| Cc1cccc2nc(-c3ccc(-c4ccc(CNCc5cnn(-c6ccccc6)n5)cc4)s3)[nH]c12.O=C(O)C(F)(F)F | 97 | 48 | 16 |
| Cc1cc(=NN=Cc2ccccc2Cl)c2cc(F)ccc2[nH]1 | 100 | 4 | 5 |
| Cc1nc2ccc(Nc3nccc(-c4c(-c5cccc(NC(=O)c6c(F)cccc6F)c5)nn5ccccc45)n3)cc2nc1C | 91 | 45 | 55 |
| O=C(/C=C/c1ccc(Cl)c(Cl)c1)N1CCC(CCCN2CCC(c3c[nH]c4ccccc34)CC2)CC1 | 100 | 45 | 44 |
| CCNc1cc(C(=O)N[C@@H](Cc2ccccc2)[C@H](O)CNC23CC4CC(CC(C4)C2)C3)cc(N2CCCCS2(=O)=O)c1.Cl | 98 | 99 | 3 |
| Cc1nn(C)cc1C(C)Nc1nncc(-c2ccc(C(F)(F)F)cc2)n1 (centres undefined) | 100 | 99 | 0 |
| CCn1cc(C=C2Oc3c(ccc(O)c3CN3CCCCC3C)C2=O)c2ccccc21 (centres undefined) | 94 | 80 | 0 |

| SMILES | Inhibition [1] [%] | Inhibition [2] [%] | Inhibition [3] [%] |
| --- | --- | --- | --- |
| Cc1cccc2nc(-c3cccc(-c4cccc(CNCc5cnn(-c6ccccc6)n5)c4)c3)[nH]c12.O=C(O)C(F)(F)F | 99 | 38 | 12 |
| CCCCC(=O)Nc1nonc1-c1ccc(OCC)c(OCC)c1 | 100 | 95 | 9 |
| CN1CCN(Cc2ccc(-c3ccc4c(Nc5ccc(F)cc5Cl)ccnc4c3)o2)CC1 | 100 | 100 | 8 |
| O=C(C=Cc1ccc(Cl)c(Cl)c1)NCCCCCN1CCC(CCCNS(=O)(=O)c2cccc(C(F)(F)F)c2)CC1 | 100 | 59 | 99 |
| COCCNCc1ccc(-c2ccc(CNC3CCN(Cc4ccccc4)CC3)cc2)cc1.O=C(O)C(F)(F)F | 100 | 61 | 22 |
| O=C(NCC(CCCN1CCC(c2c[nH]c3ccccc23)CC1)c1ccccc1)Nc1ccc(Cl)c(Cl)c1 (centres undefined) | 100 | 64 | 38 |
| Cc1ccc(S(C)(=O)=O)cc1/C=C/C(=O)O | 96 | 1 | 0 |
| Cl.c1ccc(-c2cc(NCCCCNc3cc(-c4ccccc4)nc4ccccc34)c3ccccc3n2)cc1 | 100 | 97 | 70 |
| CCCCCCCCN1CCCN(C(=O)c2cccc(NC(=O)Nc3ccc4ccccc4c3)c2)CC1.O=C(O)C(F)(F)F | 97 | 39 | 39 |
| O=C(O)C(F)(F)F.c1ccc(CCNCc2ccc(-c3cccc(CNc4ccc5ncccc5c4)c3)cc2)cc1 | 91 | 17 | 30 |
| Fc1ccc2[nH]c(-c3ccc(-c4ccc(CNCCc5ccncc5)cc4)s3)nc2c1.O=C(O)C(F)(F)F | 99 | 100 | 34 |
| Br.CC(CON1C(N)=NC(N)=NC1(C)C)Cc1ccc(Cl)cc1Cl (centres undefined) | 92 | 97 | 61 |
| Brc1ccc(Nc2nc(NCc3ccccc3)c3ccccc3n2)cc1 | 100 | 99 | 24 |
| CC(=O)Nc1nc(C(=O)Nc2cccc(-c3cccc(-c4nc5cc(F)ccc5[nH]4)c3)c2)cs1 | 100 | 100 | 39 |
| O=C(Nc1cn(-c2ccc(OCc3cccc(F)c3)c(Cl)c2)c2ncncc12)c1ccncc1 | 100 | 81 | 13 |
| O=C(NC1CCN(Cc2ccccc2O)C1)c1cccc(C(F)(F)F)c1.O=C(O)C(F)(F)F (centres undefined) | 98 | 62 | 0 |
| Cc1cc(=NN=Cc2ccc(F)cc2)c2cc(F)ccc2[nH]1 | 100 | 61 | 6 |
| CCCN(CCC)c1nn2c(=O)c(C(=O)N3CCN(Cc4ccccc4)CC3)cnc2s1 | 84 | 89 | 0 |

From ChEMBL document CHEMBL1157539, “Thousands of chemical starting points for antimalarial lead identification” (Nature, 2010)
